The term inhibition denotes the drop in the measured response relative to a control, in per cent.

18 molecules from PubChem BioAssay can be followed below.

A number with no mark means an inactive call. For part of these data: Results with a measured potency or affinity are listed apart. Activity calls are given as the source filed them. Unless noted, the rule behind the calls is not given here.

A short description of experiment [1]: antimalarial activity against Dd2 strain (AID 2302;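 active = growth inhibition above 50% at the single 2 µM test dose, taken to imply half-maximal potency below 2 µM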;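 note: 0% = DMSO untreated growth and 100% = chloroquine plus artemisinin killed control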). The following applies: P. falciparum Dd2 in RBCs, LDH growth readout, 72 h; at 2 µM; stronger effect = higher value.
A short description of experiment [2]: human hepatoma cell viability loss – ATP luminescence, cytotoxicity control for P. falciparum antimalarial project, primary screen (AID 2303;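 active = inhibition above 50%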;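 note: 0% = DMSO wells and 100% = digitonin-killed cells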). The following applies: HepG2 viability, 24-48 h, at 10 µM, stronger effect = higher value.
Experiment [3] addresses L-lactate dehydrogenase (Plasmodium falciparum (isolate CDC / Honduras)) (UniProt Q27743). The experiment can be described thus: PfLDH activity inhibition – cell lysate, 3D7 strain, counter-screen for P. falciparum growth inhibition project (AID 2304).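 Note: 0% = vehicle and 100% = reference inhibitor.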 The following applies: P. falciparum 3D7 crude extract, LDH APAD/NBT absorbance; at 2 µM; stronger effect = higher value.
Experiment [4] can be described thus: inhibition of 3D7 malaria parasite growth – strain 3D7 (AID 2306).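 Note: 0% = DMSO wells and 100% = chloroquine plus artemisinin control wells.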 The following applies: P. falciparum 3D7 erythrocytic growth, LDH absorbance, 72 h; at 2 µM; stronger effect = higher value.
The target of experiment [5] is Calcium-dependent protein kinase 1 (Plasmodium falciparum (isolate 3D7)) (UniProt P62344). The experiment can be described thus: PfCDPK1 kinase inhibitors, biochemical, TCAMS library (AID 1159585; cut-off not given, nearly all actives have IC50 up to about 0.98 µM;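 note: inhibitors leave more ATP so luminescence rises with inhibition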). As to conditions: recombinant PfCDPK1, Kinase-Glo ATP depletion luminescence.
Experiment [6] addresses Plasmodium falciparum protein kinase 6 (PK6, PF3D7_1337100) (UniProt Q8IDW1). The experiment can be described thus: PfPK6 kinase inhibitors, biochemical, TCAMS library (AID 1159586). The following applies: recombinant PfPK6, Kinase-Glo ATP depletion luminescence. Background: Kinase-Glo reads ATP consumption through a luciferase reaction.
Experiment [7] addresses Protein kinase 7 (PK7), Plasmodium falciparum 3D7 (PF3D7_0213400) (UniProt Q7YTF7). The experiment can be described thus: inhibition of Plasmodium PK7 catalytic activity – biochemical, TCAMS antimalarial set, Kinase-Glo luminescence (AID 1159587). As to conditions: recombinant PfPK7, Kinase-Glo ATP depletion luminescence.
Experiment [8] has as its target Calcium-dependent protein kinase 4 (Plasmodium falciparum (isolate 3D7)) (UniProt Q8IBS5). The experiment can be described thus: PfCDPK4 kinase inhibitors, biochemical, TCAMS library (AID 1159588; cut-off not given, nearly all actives have IC50 up to about 0.91 µM). As to conditions: recombinant PfCDPK4, Kinase-Glo ATP depletion luminescence.

Sequence of Protein kinase 7 (PK7), Plasmodium falciparum 3D7 (PF3D7_0213400) (Q7YTF7 1-343): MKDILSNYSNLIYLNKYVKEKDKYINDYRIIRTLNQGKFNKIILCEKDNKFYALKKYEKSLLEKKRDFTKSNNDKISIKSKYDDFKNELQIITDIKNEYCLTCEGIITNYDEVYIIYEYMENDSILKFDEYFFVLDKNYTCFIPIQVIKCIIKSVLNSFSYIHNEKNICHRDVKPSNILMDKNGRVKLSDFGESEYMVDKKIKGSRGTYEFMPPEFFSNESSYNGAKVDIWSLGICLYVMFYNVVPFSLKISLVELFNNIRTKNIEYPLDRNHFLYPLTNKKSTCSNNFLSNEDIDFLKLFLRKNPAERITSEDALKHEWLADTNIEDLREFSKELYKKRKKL
Sequence of Calcium-dependent protein kinase 4 (Plasmodium falciparum (isolate 3D7)) (Q8IBS5 whole entry, looked up): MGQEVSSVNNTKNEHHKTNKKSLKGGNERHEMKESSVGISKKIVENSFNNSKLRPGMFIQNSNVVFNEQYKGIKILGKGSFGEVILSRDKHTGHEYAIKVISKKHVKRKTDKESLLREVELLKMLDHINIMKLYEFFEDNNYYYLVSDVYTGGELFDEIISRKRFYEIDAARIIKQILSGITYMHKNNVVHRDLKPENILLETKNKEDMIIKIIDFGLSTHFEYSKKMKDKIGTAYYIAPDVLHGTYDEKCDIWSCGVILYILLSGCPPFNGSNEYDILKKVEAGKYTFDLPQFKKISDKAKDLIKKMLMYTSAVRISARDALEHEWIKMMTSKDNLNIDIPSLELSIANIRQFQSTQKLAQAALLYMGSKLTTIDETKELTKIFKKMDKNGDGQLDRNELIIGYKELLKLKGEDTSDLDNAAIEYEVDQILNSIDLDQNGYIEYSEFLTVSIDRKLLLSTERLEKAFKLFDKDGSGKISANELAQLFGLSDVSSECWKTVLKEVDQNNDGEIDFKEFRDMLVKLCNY
Sequence of Calcium-dependent protein kinase 1 (Plasmodium falciparum (isolate 3D7)) (P62344 whole entry, looked up): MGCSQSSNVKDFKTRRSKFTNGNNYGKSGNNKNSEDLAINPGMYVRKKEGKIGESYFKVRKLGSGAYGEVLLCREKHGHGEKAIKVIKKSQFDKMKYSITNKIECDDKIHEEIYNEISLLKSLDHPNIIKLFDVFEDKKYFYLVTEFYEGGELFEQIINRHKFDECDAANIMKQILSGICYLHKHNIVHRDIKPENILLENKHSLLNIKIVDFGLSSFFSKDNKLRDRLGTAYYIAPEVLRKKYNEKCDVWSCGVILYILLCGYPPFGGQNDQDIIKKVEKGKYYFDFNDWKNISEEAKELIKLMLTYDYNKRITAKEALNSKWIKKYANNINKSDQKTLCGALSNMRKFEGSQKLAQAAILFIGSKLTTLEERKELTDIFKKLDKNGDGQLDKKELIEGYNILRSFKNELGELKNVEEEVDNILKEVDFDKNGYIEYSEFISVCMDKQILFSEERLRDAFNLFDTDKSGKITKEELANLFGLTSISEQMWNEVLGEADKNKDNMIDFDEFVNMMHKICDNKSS
Sequence of Plasmodium falciparum protein kinase 6 (PK6, PF3D7_1337100) (Q8IDW1 1-305): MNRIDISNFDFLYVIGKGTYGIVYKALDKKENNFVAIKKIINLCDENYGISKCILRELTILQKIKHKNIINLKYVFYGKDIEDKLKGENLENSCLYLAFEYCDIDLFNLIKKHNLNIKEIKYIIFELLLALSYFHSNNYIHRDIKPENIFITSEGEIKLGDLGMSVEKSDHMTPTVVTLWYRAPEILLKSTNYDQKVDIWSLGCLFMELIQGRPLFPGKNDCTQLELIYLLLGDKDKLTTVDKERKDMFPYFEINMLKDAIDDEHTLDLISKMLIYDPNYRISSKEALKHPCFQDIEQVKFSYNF
Sequence of L-lactate dehydrogenase (Plasmodium falciparum (isolate CDC / Honduras)) (Q27743 whole entry, looked up): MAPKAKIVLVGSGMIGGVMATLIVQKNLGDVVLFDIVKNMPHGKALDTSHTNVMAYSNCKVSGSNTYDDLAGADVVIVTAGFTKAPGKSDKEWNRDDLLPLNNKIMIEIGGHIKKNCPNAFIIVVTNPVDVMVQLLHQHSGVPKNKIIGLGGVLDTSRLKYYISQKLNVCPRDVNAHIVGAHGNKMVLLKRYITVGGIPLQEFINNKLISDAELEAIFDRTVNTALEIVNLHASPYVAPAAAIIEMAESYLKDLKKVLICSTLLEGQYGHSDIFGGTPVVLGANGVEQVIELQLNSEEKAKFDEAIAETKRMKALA

As for `CCOc1cc(CNCCCCCCNCc2cc(OCC)c(OCC)c3ccccc23)c2ccccc2c1OCC`, the growth inhibition in experiment [1] is 99% (active); in experiment [4], 101% (active). Besides, the inhibition was 100% (active) in experiment [2] and 2% in experiment [3]. For the same molecule, the outcome in experiment [5], in experiment [6], in experiment [7] and in experiment [8] was inactive.
In the case of `CCC/C=C/c1c(CNCCCNc2cc(=O)c3ccccc3[nH]2)sc(CC)c1Br`, the growth inhibition in experiment [1] is 71% (active); in experiment [4] it was 88% (active). Besides, the values for the inhibition in experiment [2] and in experiment [3] were 8% and -1%, respectively. Moreover, the result in experiment [5], in experiment [6], in experiment [7] and in experiment [8] was inactive.
For `Cc1cc(NN=Cc2cccc([N+](=O)[O-])c2)c2ccccc2n1`, the growth inhibition in experiment [1] was 98% (active); in experiment [4] it was 101% (active). Moreover, the inhibition in experiment [2] is -9%; in experiment [3], 3%. Also, the outcome in experiment [5], in experiment [6], in experiment [7] and in experiment [8] was inactive.
Regarding `O=C(/C=C/c1ccc(Cl)c(Cl)c1)N1CCC(CN2CCC(Cc3nc4ccccc4[nH]3)CC2)CC1`, the values for the growth inhibition in experiment [1] and in experiment [4] were 95% (active) and 101% (active), respectively. In addition, the values for the inhibition in experiment [2] and in experiment [3] were 34% and -2%, respectively. In addition, the outcome in experiment [5], in experiment [6], in experiment [7] and in experiment [8] was inactive.
For `CN(C)c1ccc(-c2nc3ccc(N)cc3[nH]2)cc1`, the values for the growth inhibition in experiment [1] and in experiment [4] were 97% (active) and 102% (active), respectively. Further, the inhibition was 1% in experiment [2] and -1% in experiment [3]. The result in experiment [5], in experiment [6], in experiment [7] and in experiment [8] was inactive.
Turning to `Cc1ccc(CCNCC(O)c2cccc(C(F)(F)F)c2)cc1` (centres undefined), the growth inhibition was 83% (active) in experiment [1] and 94% (active) in experiment [4]. Also, the inhibition is -3% in experiment [2] and 0% in experiment [3]. For the same molecule, the outcome in experiment [5], in experiment [6], in experiment [7] and in experiment [8] was inactive.
Consider `O=C(Nc1ccc(Cl)c(Cl)c1)Nc1ccc2nccc(N3CCN(Cc4ccccc4)CC3)c2c1`, for which the growth inhibition in experiment [1] was 100% (active); in experiment [4] it was 101% (active). The figures for the inhibition in experiment [2] and in experiment [3] were 31% and 1%, respectively. Further, the result in experiment [5], in experiment [6], in experiment [7] and in experiment [8] was inactive.
Regarding `CCN(CC)CCN(Cc1ccc(-c2ccc(C(F)(F)F)cc2)cc1)C(=O)Cn1nc(-c2ccc(C(F)(F)F)cc2)ccc1=O`, the growth inhibition was 83% (active) in experiment [1] and 100% (active) in experiment [4]. Also, the inhibition in experiment [2] is 44%; in experiment [3] it was -2%. The outcome in experiment [5], in experiment [6], in experiment [7] and in experiment [8] was inactive.
`COc1ccc(-c2cccc(NC(=O)c3ccc(Cl)cc3)c2)cc1CN1CCCC1`: the growth inhibition in experiment [1] is 52% (active); in experiment [4], 97% (active). Further, the inhibition in experiment [2] was 55% (active); in experiment [3], -7%. Besides, the result in experiment [5], in experiment [6], in experiment [7] and in experiment [8] was inactive.
On to `CCOc1ccc(C(C)NC(=O)Cc2ccccc2F)cc1OCC` (centres undefined), for which the growth inhibition is 44% in experiment [1] and 96% (active) in experiment [4]. Moreover, the values for the inhibition in experiment [2] and in experiment [3] were 15% and 6%, respectively. Moreover, the result in experiment [5], in experiment [6], in experiment [7] and in experiment [8] was inactive.
Regarding `Cc1cc(N[C@@H](Cc2ccccc2)C(=O)NC2CCCC2)nc(NCc2ccccc2C)n1`, the growth inhibition is 20% in experiment [1] and 91% (active) in experiment [4]. Further, the values for the inhibition in experiment [2] and in experiment [3] were 2% and 3%, respectively. Also, the result in experiment [5], in experiment [6], in experiment [7] and in experiment [8] was inactive.
Turning to `CCOC(=O)c1ccc(N=C2SC(=Cc3cc(Br)ccc3O)C(=O)N2C)cc1`, the growth inhibition in experiment [1] is 96% (active); in experiment [4], 99% (active). Further, the inhibition is -3% in experiment [2] and -2% in experiment [3]. In addition, the outcome in experiment [5], in experiment [6], in experiment [7] and in experiment [8] was inactive.
For the molecule `COc1ccc(C2=CCN(c3ccc(Cl)c(Cl)c3)C2=O)cc1OCCN1CCCCC1`, the growth inhibition in experiment [1] was 99% (active); in experiment [4] it was 97% (active). For the same molecule, the inhibition in experiment [2] was 19%; in experiment [3], -2%. The result in experiment [5], in experiment [6], in experiment [7] and in experiment [8] was inactive.
On to `CCOc1ccc2c(NN=Cc3ccc(OC)c(OC)c3)cc(C)nc2c1`, for which the figures for the growth inhibition in experiment [1] and in experiment [4] were 58% (active) and 100% (active), respectively. Further, the inhibition in experiment [2] is 22%; in experiment [3], 2%. For the same molecule, the result in experiment [5], in experiment [6], in experiment [7] and in experiment [8] was inactive.
`Cc1noc(C)c1-c1cccc(CNCc2ccc(-c3cccc(-c4nc5c(C)cccc5[nH]4)c3)cc2)c1`: the growth inhibition in experiment [1] is 94% (active); in experiment [4], 101% (active). The results for the inhibition in experiment [2] and in experiment [3] were 24% and 7%, respectively. The outcome in experiment [5], in experiment [6], in experiment [7] and in experiment [8] was inactive.
For the molecule `NC(=O)c1ccsc1NC(=O)CNC(c1ccccc1)c1ccccc1`, the growth inhibition was 37% in experiment [1] and 88% (active) in experiment [4]. For the same molecule, the figures for the inhibition in experiment [2] and in experiment [3] were 8% and 3%, respectively. Moreover, the result in experiment [5], in experiment [6], in experiment [7] and in experiment [8] was inactive.
In the case of `c1ccc2[nH]c(-c3ccc(-c4ccc(CN5CCCCC5)cc4)cc3)nc2c1`, the growth inhibition in experiment [1] is 100% (active); in experiment [4] it was 99% (active). The inhibition in experiment [2] was 27%; in experiment [3] it was 2%. The result in experiment [5], in experiment [6], in experiment [7] and in experiment [8] was inactive.
Turning to `O=C1OC2(CCN(Cc3cccc(-c4ncc[nH]4)c3)CC2)CN1CCNCc1ccccc1`, the growth inhibition in experiment [1] is -1%; in experiment [4], 94% (active). In addition, the inhibition in experiment [2] is -8%; in experiment [3], -1%. Further, the outcome in experiment [5], in experiment [6], in experiment [7] and in experiment [8] was inactive.
